How the values were obtained:
Assay in all cases: DAPPL (digital affinity profiling via proximity ligation, sequencing); 10 mM Tris-HCl pH 7.5, 50 mM NaCl, 1 mM DTT, 4% glycerol, room temperature, 30 min; GST-TFs on glutathione beads, 16-mer random dsDNA library, 0.1% formaldehyde crosslink after washing; high values mean tight binding
FLI1 = molecular target: T1, FLI1 (Homo sapiens, UniProt Q01543 1-452); details: protein: recombinant; tags: N-terminal GST; dsDNA, one strand shown
T1 sequence: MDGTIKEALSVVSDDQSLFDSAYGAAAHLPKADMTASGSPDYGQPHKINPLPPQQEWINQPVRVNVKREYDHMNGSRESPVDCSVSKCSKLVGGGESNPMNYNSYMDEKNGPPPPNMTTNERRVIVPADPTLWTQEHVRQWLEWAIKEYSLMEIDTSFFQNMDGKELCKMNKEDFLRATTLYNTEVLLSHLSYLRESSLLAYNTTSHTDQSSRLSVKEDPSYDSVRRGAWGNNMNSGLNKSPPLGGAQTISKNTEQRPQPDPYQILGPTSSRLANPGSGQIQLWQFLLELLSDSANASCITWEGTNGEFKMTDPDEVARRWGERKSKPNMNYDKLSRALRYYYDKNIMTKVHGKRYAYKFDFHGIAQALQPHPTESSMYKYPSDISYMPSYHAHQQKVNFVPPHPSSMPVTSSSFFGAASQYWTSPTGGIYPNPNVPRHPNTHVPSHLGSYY
Summary of the method: (§1)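 Human transcription factors were made in yeast as GST fusions, captured on glutathione beads and barcoded with DNA. With a tag-only sample included, the pool was incubated with 200 nmole of a random double-stranded 16-mer DNA library in Tris/NaCl/DTT/glycerol buffer at room temperature for 30 min, then crosslinked with 0.1% formaldehyde after washing, ligated by proximity, amplified and sequenced. For binding signal, each hexamer's read frequency for a factor is divided by its frequency for the tag-only sample.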

ELK1 = molecular target: T2, ELK1 (Homo sapiens, UniProt P19419 1-428); details: protein: recombinant; tags: N-terminal GST; dsDNA, one strand shown
T2 sequence: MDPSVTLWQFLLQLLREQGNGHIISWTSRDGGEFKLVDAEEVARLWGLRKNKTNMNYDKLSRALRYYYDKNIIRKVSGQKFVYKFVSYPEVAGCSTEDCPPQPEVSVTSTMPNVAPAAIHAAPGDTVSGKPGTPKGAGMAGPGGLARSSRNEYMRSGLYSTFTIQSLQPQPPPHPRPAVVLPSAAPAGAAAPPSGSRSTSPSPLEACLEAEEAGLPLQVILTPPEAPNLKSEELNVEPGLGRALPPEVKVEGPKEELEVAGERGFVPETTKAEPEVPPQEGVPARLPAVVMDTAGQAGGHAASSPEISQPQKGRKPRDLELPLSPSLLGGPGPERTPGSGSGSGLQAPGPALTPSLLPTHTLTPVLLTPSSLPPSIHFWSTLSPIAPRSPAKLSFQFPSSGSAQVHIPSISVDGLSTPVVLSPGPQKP
Summary of the method: as §1

GABPA = molecular target: T3, GABPA (Homo sapiens, UniProt Q06546 1-454); details: protein: recombinant; tags: N-terminal GST; dsDNA, one strand shown
T3 sequence: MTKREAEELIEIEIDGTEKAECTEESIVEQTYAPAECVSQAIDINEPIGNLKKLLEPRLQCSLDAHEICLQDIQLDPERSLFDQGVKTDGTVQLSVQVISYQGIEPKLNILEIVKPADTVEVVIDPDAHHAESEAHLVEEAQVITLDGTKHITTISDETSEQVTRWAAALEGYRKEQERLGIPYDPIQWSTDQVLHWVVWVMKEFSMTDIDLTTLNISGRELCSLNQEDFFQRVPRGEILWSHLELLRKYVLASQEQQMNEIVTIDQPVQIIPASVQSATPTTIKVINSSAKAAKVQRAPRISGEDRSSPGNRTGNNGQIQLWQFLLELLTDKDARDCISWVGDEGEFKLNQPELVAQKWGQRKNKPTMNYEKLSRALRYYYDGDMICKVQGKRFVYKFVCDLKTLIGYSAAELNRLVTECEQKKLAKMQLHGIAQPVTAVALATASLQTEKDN
Summary of the method: as §1

ERG = molecular target: T4, ERG (Homo sapiens, UniProt P11308 1-479); details: protein: recombinant; tags: N-terminal GST; dsDNA, one strand shown
T4 sequence: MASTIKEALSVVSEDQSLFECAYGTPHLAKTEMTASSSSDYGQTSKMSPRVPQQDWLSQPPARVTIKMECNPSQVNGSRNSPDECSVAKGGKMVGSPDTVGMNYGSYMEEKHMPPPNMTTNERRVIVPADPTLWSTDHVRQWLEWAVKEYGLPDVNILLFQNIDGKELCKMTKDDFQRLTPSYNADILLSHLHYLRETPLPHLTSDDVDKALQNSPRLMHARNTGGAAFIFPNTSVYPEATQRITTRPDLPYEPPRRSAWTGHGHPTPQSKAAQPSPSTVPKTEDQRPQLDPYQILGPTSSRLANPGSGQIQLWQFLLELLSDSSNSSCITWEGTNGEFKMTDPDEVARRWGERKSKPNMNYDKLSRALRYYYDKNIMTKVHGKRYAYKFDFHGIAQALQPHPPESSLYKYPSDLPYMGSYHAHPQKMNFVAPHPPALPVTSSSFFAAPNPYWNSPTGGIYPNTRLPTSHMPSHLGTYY
Summary of the method: as §1

ELF1 = ELF1 (Homo sapiens, UniProt P32519 1-619); details: protein: recombinant; tags: N-terminal GST; dsDNA, one strand shown
ELF1, sequence (P32519 whole entry): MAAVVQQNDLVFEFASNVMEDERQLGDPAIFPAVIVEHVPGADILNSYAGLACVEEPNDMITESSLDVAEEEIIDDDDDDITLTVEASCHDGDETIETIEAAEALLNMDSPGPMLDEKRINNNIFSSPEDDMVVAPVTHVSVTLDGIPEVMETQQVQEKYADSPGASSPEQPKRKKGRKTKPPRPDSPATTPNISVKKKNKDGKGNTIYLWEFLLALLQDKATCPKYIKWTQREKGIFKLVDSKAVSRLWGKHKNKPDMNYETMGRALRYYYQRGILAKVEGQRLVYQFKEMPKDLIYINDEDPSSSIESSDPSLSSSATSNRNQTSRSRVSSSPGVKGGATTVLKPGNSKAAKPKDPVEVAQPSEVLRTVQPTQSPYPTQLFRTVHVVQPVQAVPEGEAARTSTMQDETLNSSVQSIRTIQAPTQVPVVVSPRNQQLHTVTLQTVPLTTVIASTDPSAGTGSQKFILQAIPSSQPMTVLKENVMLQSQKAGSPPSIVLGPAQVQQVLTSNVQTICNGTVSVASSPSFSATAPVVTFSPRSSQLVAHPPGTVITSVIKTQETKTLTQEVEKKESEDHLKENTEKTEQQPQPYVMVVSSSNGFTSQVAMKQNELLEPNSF
Summary of the method: as §1

EHF = molecular target: T5, EHF (Homo sapiens, UniProt Q9NZC4 1-300); details: protein: recombinant; tags: N-terminal GST; dsDNA, one strand shown
T5 sequence: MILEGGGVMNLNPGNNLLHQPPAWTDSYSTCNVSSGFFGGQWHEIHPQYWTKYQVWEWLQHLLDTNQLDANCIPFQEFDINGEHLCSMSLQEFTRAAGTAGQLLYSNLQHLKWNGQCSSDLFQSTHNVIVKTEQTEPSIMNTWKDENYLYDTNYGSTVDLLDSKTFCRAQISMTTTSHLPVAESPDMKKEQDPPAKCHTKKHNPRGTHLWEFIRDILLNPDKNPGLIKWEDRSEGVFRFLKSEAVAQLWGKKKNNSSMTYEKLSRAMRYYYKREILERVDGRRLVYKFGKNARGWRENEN
Summary of the method: as §1

SPI1 = SPI1 (Homo sapiens, UniProt P17947 1-270); details: protein: recombinant; tags: N-terminal GST; dsDNA, one strand shown
Summary of the method: as §1

SPIB = SPIB (Homo sapiens, UniProt Q01892 1-262); details: protein: recombinant; tags: N-terminal GST; dsDNA, one strand shown
SPIB, sequence (Q01892 whole entry): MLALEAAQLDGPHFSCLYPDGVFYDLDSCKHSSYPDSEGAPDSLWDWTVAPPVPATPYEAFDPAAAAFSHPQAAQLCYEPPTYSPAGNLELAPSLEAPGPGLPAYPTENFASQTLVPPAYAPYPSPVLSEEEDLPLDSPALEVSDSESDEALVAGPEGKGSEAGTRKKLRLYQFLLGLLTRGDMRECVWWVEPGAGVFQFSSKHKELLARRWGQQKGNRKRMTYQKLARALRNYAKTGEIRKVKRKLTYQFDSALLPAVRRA
Summary of the method: as §1

ELK3 = molecular target: T6, ELK3 (Homo sapiens, UniProt P41970 1-407); details: protein: recombinant; tags: N-terminal GST; dsDNA, one strand shown
T6 sequence: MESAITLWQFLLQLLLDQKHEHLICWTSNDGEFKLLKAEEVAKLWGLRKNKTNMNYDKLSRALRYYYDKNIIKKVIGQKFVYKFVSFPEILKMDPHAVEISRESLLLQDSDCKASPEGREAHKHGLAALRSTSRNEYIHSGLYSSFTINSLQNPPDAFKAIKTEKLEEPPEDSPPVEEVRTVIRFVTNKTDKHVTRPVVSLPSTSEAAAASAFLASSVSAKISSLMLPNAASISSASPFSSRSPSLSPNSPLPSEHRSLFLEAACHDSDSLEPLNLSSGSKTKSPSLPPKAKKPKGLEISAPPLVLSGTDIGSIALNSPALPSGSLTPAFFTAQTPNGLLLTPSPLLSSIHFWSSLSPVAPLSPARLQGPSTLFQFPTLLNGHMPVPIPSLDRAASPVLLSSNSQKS
Summary of the method: as §1

FEV = molecular target: T7, FEV (Homo sapiens, UniProt Q99581 1-238); details: protein: recombinant; tags: N-terminal GST; dsDNA, one strand shown
T7 sequence: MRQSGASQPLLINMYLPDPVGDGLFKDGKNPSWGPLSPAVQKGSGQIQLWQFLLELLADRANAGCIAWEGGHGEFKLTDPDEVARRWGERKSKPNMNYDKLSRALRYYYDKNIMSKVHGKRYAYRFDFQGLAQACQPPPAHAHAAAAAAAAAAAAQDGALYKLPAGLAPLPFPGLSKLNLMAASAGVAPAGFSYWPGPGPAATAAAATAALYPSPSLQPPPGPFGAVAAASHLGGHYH
Summary of the method: as §1

ETV5 = ETV5 (Homo sapiens, UniProt P41161 1-510); details: protein: recombinant; tags: N-terminal GST; dsDNA, one strand shown
ETV5, sequence (P41161 whole entry): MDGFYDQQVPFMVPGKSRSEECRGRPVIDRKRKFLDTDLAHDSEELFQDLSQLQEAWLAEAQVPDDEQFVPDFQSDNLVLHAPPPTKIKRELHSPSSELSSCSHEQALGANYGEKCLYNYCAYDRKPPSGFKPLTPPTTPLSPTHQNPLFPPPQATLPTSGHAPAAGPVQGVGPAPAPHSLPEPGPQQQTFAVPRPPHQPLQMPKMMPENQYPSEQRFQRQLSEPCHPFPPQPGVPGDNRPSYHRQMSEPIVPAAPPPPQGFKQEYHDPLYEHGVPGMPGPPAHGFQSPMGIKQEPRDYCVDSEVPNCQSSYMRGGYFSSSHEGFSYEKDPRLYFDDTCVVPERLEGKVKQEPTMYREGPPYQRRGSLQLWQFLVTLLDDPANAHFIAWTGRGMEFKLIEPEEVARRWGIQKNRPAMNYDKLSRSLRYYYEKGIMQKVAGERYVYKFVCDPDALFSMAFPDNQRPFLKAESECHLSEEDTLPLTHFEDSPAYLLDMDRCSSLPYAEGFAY
Summary of the method: as §1

HSF1 = HSF1 (Homo sapiens, UniProt Q00613 1-529); details: protein: recombinant; tags: N-terminal GST; chain copies: 3; dsDNA, one strand shown
HSF1, sequence (Q00613 whole entry): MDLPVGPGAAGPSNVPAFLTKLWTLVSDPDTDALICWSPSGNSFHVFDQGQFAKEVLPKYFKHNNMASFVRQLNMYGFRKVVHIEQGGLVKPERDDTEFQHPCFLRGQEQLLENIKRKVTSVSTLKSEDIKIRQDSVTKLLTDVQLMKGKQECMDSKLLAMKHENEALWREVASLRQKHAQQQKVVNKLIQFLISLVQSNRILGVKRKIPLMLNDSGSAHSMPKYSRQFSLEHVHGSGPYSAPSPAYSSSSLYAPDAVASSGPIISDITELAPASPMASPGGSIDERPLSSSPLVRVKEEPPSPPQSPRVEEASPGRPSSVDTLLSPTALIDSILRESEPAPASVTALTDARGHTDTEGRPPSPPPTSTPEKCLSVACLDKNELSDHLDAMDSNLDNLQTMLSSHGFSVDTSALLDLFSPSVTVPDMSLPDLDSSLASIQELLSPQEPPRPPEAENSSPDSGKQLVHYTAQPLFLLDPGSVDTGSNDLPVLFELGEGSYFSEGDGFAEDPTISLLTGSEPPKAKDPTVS
Summary of the method: as §1

SPIC = molecular target: T8, SPIC (Homo sapiens, UniProt Q8N5J4 1-248); details: protein: recombinant; tags: N-terminal GST; dsDNA, one strand shown
T8 sequence: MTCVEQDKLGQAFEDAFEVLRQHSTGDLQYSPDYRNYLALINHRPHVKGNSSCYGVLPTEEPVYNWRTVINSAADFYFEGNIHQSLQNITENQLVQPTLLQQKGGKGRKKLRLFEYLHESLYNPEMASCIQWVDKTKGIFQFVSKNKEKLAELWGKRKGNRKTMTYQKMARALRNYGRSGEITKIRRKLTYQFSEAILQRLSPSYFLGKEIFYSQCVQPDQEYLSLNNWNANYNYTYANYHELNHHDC
Summary of the method: as §1

ELF4 = ELF4 (Homo sapiens, UniProt Q99607 1-663); details: protein: recombinant; tags: N-terminal GST; dsDNA, one strand shown
ELF4, sequence (Q99607 whole entry): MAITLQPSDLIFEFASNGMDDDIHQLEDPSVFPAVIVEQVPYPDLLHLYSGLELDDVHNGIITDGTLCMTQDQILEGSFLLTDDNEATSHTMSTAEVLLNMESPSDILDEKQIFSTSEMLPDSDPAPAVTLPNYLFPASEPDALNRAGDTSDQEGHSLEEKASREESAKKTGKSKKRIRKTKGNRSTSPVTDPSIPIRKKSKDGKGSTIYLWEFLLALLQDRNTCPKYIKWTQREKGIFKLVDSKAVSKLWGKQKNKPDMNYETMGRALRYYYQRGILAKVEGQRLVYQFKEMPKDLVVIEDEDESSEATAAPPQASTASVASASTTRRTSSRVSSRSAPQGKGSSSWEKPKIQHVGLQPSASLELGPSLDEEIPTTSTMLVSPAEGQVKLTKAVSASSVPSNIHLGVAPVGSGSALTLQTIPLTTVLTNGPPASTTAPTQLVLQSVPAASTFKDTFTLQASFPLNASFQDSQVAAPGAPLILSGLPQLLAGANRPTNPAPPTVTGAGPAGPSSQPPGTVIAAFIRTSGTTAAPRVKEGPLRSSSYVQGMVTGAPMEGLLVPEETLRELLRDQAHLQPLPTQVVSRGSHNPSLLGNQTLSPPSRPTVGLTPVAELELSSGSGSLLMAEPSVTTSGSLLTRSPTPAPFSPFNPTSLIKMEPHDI
Summary of the method: as §1

ELK4 = molecular target: T9, ELK4 (Homo sapiens, UniProt P28324-2 1-405); details: protein: recombinant; tags: N-terminal GST; dsDNA, one strand shown
T9 sequence: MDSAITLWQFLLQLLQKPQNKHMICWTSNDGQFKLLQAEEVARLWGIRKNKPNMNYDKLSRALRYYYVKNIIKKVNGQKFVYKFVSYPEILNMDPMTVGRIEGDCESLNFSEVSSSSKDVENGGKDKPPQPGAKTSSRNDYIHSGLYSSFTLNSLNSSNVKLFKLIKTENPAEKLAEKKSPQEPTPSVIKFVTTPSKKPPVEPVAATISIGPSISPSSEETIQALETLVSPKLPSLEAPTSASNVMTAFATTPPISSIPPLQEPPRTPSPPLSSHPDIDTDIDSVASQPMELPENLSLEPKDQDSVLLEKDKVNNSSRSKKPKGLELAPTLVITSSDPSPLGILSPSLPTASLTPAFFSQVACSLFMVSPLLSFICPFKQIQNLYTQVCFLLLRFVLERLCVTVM
Summary of the method: as §1

ETV2 = molecular target: T10, ETV2 (Homo sapiens, UniProt O00321 1-342); details: protein: recombinant; tags: N-terminal GST; dsDNA, one strand shown
T10 sequence: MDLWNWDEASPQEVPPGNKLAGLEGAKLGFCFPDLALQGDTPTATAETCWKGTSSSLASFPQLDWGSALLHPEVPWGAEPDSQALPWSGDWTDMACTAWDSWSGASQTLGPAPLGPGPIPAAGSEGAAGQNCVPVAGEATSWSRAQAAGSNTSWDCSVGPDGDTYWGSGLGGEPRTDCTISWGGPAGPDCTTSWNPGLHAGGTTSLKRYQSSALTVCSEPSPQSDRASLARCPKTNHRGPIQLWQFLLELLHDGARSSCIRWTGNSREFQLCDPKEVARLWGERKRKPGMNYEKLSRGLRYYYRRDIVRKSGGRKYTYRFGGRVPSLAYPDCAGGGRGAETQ
Summary of the method: as §1

ELF3 = molecular target: T11, ELF3 (Homo sapiens, UniProt P78545 1-371); details: protein: recombinant; tags: N-terminal GST; dsDNA, one strand shown
T11 sequence: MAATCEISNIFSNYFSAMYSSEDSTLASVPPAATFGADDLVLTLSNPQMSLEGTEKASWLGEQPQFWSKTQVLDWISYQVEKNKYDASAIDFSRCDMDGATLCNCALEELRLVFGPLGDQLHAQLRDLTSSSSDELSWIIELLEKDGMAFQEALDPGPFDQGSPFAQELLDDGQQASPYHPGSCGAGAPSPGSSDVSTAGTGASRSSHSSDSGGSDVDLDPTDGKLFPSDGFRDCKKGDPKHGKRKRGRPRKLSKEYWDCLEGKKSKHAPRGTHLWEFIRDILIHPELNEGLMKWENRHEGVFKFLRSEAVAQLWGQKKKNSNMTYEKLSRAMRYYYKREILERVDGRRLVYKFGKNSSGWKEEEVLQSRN
Summary of the method: as §1

CRX = CRX (Homo sapiens, UniProt O43186 1-299); details: protein: recombinant; tags: N-terminal GST; dsDNA, one strand shown
CRX, sequence (O43186 whole entry): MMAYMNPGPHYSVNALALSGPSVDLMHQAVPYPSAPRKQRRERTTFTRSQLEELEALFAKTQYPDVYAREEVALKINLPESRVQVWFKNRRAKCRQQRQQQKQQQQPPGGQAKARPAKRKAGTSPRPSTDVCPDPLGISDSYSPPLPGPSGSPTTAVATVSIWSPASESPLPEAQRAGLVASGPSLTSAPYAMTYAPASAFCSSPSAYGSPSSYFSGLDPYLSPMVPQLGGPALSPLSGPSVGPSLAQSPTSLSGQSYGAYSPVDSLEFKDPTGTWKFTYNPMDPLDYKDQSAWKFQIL
Summary of the method: as §1

ETV1 = ETV1 (Homo sapiens, UniProt P50549 1-477); details: protein: recombinant; tags: N-terminal GST; dsDNA, one strand shown
ETV1, sequence (P50549 whole entry): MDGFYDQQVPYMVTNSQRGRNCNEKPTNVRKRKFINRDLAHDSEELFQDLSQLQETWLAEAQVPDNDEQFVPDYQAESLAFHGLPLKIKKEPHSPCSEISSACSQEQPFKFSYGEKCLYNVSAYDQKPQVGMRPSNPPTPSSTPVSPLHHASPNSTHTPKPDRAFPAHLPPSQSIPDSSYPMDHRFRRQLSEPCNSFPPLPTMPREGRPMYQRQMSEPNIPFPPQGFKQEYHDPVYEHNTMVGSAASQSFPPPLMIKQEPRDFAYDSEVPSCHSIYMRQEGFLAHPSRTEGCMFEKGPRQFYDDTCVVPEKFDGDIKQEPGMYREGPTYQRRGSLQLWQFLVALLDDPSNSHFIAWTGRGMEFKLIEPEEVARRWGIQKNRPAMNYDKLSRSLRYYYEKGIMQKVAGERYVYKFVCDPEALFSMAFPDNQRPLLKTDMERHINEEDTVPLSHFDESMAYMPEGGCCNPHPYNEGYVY
Summary of the method: as §1

TCCAAA
binding signal (FLI1): 1.08 fold enrichment (6-mer frequency, TF over GST control)
binding signal (ELK1): 1.18 fold enrichment (6-mer frequency, TF over GST control)
binding signal (GABPA): 1.31 fold enrichment (6-mer frequency, TF over GST control)
binding signal (ERG): 1.19 fold enrichment (6-mer frequency, TF over GST control)
binding signal (ELF1): 1.18 fold enrichment (6-mer frequency, TF over GST control)
binding signal (EHF): 1.1 fold enrichment (6-mer frequency, TF over GST control)
binding signal (SPI1): 1.12 fold enrichment (6-mer frequency, TF over GST control)
binding signal (SPIB): 1.17 fold enrichment (6-mer frequency, TF over GST control)
binding signal (ELK3): 1.17 fold enrichment (6-mer frequency, TF over GST control)
binding signal (FEV): 1.18 fold enrichment (6-mer frequency, TF over GST control)
binding signal (ETV5): 1.12 fold enrichment (6-mer frequency, TF over GST control)
binding signal (HSF1): 1.3 fold enrichment (6-mer frequency, TF over GST control)
binding signal (SPIC): 1.11 fold enrichment (6-mer frequency, TF over GST control)
binding signal (ELF4): 1.25 fold enrichment (6-mer frequency, TF over GST control)
binding signal (ELK4): 1.17 fold enrichment (6-mer frequency, TF over GST control)
binding signal (ETV2): 1.01 fold enrichment (6-mer frequency, TF over GST control)
binding signal (ELF3): 1.16 fold enrichment (6-mer frequency, TF over GST control)
binding signal (CRX): 1.26 fold enrichment (6-mer frequency, TF over GST control)
binding signal (ETV1): 1.1 fold enrichment (6-mer frequency, TF over GST control)

Source: publication PMC7862700, “An all-to-all approach to the identification of sequence-specific readers for epigenetic DNA modifications on cytosine”
